The text below walks through data of the supplement of paper PMC11001985.

A number with no mark means an inactive call.

Chain of UniProt Q15149 (Q15149 whole entry): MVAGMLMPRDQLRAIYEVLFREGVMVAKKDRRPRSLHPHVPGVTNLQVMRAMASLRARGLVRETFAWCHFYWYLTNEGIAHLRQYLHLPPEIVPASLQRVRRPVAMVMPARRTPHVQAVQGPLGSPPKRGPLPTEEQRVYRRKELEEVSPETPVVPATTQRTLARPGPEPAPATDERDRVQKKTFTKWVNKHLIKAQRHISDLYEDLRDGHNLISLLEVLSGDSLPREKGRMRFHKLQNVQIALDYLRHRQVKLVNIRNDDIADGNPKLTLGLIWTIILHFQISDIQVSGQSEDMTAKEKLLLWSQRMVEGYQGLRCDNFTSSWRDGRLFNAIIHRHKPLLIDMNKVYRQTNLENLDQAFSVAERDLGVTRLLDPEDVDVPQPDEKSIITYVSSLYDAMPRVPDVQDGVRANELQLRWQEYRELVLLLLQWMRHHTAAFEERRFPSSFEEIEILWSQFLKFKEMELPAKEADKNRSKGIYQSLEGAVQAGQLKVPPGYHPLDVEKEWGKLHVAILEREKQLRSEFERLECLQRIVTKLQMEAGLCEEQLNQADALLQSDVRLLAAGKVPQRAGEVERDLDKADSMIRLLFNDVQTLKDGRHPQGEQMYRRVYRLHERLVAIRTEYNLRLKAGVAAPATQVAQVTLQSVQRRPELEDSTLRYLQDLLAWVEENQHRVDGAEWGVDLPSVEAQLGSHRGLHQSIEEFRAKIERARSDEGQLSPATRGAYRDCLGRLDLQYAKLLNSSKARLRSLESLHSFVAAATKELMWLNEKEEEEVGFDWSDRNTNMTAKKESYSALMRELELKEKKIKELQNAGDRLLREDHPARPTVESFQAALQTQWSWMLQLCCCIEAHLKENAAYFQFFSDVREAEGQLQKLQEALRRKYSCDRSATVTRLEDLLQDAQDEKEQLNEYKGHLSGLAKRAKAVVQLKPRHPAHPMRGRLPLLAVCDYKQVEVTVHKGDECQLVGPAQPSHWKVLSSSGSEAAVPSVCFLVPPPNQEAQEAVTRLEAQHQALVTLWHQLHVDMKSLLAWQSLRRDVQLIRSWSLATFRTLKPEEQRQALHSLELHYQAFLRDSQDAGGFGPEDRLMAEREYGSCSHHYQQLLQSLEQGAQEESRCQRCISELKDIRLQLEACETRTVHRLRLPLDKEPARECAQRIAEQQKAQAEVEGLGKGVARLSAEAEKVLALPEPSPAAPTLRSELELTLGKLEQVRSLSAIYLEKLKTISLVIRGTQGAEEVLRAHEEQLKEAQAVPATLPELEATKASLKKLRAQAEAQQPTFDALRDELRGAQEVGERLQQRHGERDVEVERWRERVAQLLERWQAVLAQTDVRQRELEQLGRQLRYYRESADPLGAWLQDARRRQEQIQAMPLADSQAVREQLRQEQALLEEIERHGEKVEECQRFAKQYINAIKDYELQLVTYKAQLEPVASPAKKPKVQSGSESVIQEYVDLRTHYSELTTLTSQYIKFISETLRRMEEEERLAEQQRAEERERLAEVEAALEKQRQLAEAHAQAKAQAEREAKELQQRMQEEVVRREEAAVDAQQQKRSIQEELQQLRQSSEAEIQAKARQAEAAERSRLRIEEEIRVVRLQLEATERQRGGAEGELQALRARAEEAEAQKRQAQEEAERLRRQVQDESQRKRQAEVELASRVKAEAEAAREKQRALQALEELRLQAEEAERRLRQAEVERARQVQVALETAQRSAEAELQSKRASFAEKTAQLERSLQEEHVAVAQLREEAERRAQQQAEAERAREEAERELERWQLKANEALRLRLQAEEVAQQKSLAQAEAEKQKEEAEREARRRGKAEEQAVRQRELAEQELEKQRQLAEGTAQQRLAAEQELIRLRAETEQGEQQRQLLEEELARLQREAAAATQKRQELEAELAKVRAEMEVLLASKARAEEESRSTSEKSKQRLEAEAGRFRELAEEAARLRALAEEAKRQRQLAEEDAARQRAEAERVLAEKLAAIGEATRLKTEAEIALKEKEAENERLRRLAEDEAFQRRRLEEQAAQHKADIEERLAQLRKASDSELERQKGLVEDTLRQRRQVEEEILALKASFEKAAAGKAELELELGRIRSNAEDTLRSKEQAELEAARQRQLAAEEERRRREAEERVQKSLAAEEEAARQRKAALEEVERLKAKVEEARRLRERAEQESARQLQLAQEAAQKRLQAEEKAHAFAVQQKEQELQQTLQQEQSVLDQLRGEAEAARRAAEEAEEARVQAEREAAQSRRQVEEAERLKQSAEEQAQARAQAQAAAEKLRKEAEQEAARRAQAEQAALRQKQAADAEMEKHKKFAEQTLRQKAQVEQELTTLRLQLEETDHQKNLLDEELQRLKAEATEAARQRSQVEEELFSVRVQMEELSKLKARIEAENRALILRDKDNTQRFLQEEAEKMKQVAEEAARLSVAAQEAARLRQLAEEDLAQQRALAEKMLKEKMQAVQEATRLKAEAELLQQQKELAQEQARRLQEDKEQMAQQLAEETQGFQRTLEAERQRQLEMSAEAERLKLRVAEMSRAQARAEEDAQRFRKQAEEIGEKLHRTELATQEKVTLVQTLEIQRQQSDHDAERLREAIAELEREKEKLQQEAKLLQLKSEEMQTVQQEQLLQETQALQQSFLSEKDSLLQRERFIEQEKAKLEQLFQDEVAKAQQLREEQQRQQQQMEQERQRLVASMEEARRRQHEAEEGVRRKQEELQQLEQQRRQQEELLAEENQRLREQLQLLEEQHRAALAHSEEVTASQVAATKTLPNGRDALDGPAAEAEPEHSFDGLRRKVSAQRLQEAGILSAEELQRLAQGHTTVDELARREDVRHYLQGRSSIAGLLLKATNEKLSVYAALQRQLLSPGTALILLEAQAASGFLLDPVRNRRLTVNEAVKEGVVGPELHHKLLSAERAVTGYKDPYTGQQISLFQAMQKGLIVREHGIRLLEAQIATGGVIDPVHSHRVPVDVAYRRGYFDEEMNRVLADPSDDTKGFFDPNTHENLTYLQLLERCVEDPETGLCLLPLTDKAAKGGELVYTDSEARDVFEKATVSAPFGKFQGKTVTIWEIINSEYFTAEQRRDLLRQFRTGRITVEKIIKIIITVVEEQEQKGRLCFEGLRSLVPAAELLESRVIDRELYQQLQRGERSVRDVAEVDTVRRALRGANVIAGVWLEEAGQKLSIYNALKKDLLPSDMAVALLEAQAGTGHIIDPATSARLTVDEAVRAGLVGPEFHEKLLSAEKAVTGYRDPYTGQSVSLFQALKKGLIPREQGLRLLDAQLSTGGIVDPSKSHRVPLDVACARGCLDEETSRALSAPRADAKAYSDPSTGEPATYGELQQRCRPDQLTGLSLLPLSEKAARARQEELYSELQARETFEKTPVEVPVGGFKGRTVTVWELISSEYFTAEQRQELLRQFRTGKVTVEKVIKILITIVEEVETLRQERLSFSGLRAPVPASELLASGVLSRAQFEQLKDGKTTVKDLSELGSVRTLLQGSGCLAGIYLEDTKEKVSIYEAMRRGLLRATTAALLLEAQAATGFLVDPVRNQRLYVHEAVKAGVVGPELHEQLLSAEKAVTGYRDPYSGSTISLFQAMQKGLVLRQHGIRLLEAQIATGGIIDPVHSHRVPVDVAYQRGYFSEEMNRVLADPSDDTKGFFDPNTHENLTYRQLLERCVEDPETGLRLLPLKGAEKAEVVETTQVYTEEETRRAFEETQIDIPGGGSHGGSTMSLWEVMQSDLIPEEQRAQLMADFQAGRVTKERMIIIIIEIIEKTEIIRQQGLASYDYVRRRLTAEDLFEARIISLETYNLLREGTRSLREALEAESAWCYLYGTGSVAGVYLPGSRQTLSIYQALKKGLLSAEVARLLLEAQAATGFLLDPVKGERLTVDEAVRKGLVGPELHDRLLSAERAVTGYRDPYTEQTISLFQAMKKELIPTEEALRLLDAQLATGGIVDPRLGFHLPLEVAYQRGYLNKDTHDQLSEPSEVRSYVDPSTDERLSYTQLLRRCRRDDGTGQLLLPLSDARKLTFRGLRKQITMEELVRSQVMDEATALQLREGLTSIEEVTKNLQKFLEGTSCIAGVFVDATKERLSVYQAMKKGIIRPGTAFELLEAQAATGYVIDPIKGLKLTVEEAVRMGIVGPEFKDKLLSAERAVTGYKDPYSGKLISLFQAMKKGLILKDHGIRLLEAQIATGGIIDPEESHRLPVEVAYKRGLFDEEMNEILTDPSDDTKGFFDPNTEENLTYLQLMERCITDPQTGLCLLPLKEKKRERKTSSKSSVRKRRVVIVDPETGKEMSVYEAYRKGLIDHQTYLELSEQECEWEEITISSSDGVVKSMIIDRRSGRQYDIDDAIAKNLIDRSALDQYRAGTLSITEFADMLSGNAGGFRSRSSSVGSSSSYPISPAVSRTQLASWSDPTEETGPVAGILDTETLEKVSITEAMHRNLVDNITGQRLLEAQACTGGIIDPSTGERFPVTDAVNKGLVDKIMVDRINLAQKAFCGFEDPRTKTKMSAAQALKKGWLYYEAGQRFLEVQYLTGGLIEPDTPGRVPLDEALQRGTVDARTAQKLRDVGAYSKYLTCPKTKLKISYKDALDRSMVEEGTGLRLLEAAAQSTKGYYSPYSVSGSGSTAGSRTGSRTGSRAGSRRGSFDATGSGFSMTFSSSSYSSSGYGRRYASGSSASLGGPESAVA
Chain of UniProt Q14696 (Q14696 whole entry): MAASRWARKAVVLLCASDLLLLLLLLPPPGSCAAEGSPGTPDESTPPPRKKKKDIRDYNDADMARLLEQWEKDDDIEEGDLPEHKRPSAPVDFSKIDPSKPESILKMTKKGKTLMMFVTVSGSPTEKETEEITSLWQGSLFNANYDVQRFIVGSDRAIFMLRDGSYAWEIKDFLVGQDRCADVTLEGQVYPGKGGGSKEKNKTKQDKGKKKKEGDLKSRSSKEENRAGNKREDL
Chain of UniProt P37802 (P37802 whole entry): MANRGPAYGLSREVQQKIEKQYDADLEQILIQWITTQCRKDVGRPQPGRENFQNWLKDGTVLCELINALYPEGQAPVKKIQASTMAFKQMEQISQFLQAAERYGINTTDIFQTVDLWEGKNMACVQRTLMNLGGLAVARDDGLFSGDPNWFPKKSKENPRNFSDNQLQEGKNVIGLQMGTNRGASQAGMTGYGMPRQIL

Compound in the assay: C#CCNC(=O)CCSSCCC(=O)NCCc1ccc(C=O)c(C=O)c1
As to the kind of experiment: lysine labeling ratio R10:1 (500 µM / 50 µM probe), SILAC-ABPP in living cells; higher = lower intrinsic lysine reactivity toward the probe, active = 2 or less. As to conditions: HeLa; probe concentrations 500 vs 50 µM. An outline of the steps: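 In PBS at room temperature, living HeLa cells grown with SILAC light or heavy labels were treated with 50 µM or 500 µM of an alkyne-tagged, disulfide-linked lysine probe, with label swaps in both directions. Analysis was by LC-MS/MS on a TIMS-TOF Pro after click to biotin-azide, neutravidin capture and DTT release. For each lysine, R is the median across forward and reverse replicates of the filtered median high-probe/low-probe MS1 peptide ratio, capped at 20.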
Regarding UniProt Q8WXI7 (lysine site: K12467), the “lysine labeling ratio R10:1” value is 5.1.
With “PPIB (lysine site: K98) (UniProt P23284)”, the “lysine labeling ratio R10:1” value is 1.78 (active).
Consider “EIF3I (lysine site: K2) (UniProt Q13347)”, for which the “lysine labeling ratio R10:1” value is 2.67.
In the case of UniProt Q15149 (lysine site: K1815) it was 3.79.
For “NRP1 (lysine site: K534) (UniProt O14786)”, the “lysine labeling ratio R10:1” value is 2.17.
As to UniProt P62805 (lysine site: K13), the “lysine labeling ratio R10:1” value is 2.71.
On to “PGK1 (lysine site: K146) (UniProt P00558)”, for which the “lysine labeling ratio R10:1” value was 1.57 (active).
As to “CCT6A (lysine site: K388) (UniProt P40227)”, the “lysine labeling ratio R10:1” value was 1.46 (active).
For UniProt Q15149 (lysine site: K4140), the “lysine labeling ratio R10:1” value is 3.87.
Turning to “HNRNPC (lysine site: K176) (UniProt P07910)”, the “lysine labeling ratio R10:1” value is 3.1.
As for “PLXNB2 (lysine site: K1110) (UniProt O15031)”, the “lysine labeling ratio R10:1” value was 4.66.
In the case of “LRP1 (lysine site: K2653) (UniProt Q07954)” it was 1.54 (active).
For UniProt P02768 (lysine site: K438), the “lysine labeling ratio R10:1” value was 10.
Turning to UniProt Q14696 (lysine site: K222), the “lysine labeling ratio R10:1” value is 3.35.
As for “SPTAN1 (lysine site: K825) (UniProt Q13813)”, the “lysine labeling ratio R10:1” value was 4.08.
In the case of “ACTN4 (lysine site: K592) (UniProt O43707)” it was 6.67.
As to “CYR61 (lysine site: K378) (UniProt O00622)”, the “lysine labeling ratio R10:1” value is 1.08 (active).
In the case of “ITGA2 (lysine site: K1046) (UniProt P17301)” it was 6.48; in that of “FASN (lysine site: K41) (UniProt P49327)”, 0.712 (active); in that of “JUP (lysine site: K656) (UniProt P14923)”, 0.972 (active).
The same measure for “FN1 (lysine site: K1623) (UniProt P02751)”: 1.34 (active); for “VASN (lysine site: K333) (UniProt Q6EMK4)”: 1.84 (active); for “TAGLN2 (lysine site: K154) (UniProt P37802)”: 1.43 (active).
